Assay results as given in PubChem BioAssay (NCI).
Compounds without any hit were thinned out: in the full panel of roughly 83,000, 20% have a hit.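 Single-concentration screen, 48 h exposure, 96-well plates. Endpoint: percent growth. Below 10 = active.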 Unmarked numbers belong to inactive results. Active and inactive are the calls of the source.

Columns and labels:
Experiment in all cases: NCI-60 one-dose screen, 48 h (100 = growth as untreated, 0 = no growth, -100 = all killed)
Conditions in all cases: 10 µM unless noted
DU-145 prostate = test system: DU-145 prostate
K-562 leukemia = test system: K-562 leukemia
MALME-3M melanoma = test system: MALME-3M melanoma
MDA-MB-231 breast = test system: MDA-MB-231 breast
RXF 393 renal = test system: RXF 393 renal
SF-268 CNS = test system: SF-268 CNS
SF-295 CNS = test system: SF-295 CNS
SF-539 CNS = test system: SF-539 CNS
UACC-257 melanoma = test system: UACC-257 melanoma
M14 melanoma = test system: M14 melanoma
HCT-15 colon = test system: HCT-15 colon
HT29 colon = test system: HT29 colon
SNB-75 CNS = test system: SNB-75 CNS
U251 CNS = test system: U251 CNS
PC-3 prostate = test system: PC-3 prostate
SK-MEL-5 melanoma = test system: SK-MEL-5 melanoma
UACC-62 melanoma = test system: UACC-62 melanoma
LOX IMVI melanoma = test system: LOX IMVI melanoma
SK-MEL-28 melanoma = test system: SK-MEL-28 melanoma
SNB-19 CNS = test system: SNB-19 CNS

| SMILES | growth (DU-145 prostate) | growth (K-562 leukemia) | growth (MALME-3M melanoma) | growth (MDA-MB-231 breast) | growth (RXF 393 renal) | growth (SF-268 CNS) | growth (SF-295 CNS) | growth (SF-539 CNS) | growth (UACC-257 melanoma) | growth (M14 melanoma) | growth (HCT-15 colon) | growth (HT29 colon) | growth (SNB-75 CNS) | growth (U251 CNS) | growth (PC-3 prostate) | growth (SK-MEL-5 melanoma) | growth (UACC-62 melanoma) | growth (LOX IMVI melanoma) | growth (SK-MEL-28 melanoma) | growth (SNB-19 CNS) |
| --- | --- | --- | --- | --- | --- | --- | --- | --- | --- | --- | --- | --- | --- | --- | --- | --- | --- | --- | --- | --- |
| O=C1C(N2CC2)=C(N2CC2)C(=O)C(N2CC2)=C1N1CC1 | -15.5% (active) | 29.2% | -67.5% (active) | 93.3% | -73.4% (active) | 19.9% | -17.9% (active) | -67.1% (active) | -44.1% (active) | -82.4% (active) | 2.19% (active) | 2.38% (active) | -52.6% (active) | -63.6% (active) | 7.53% (active) | -76.7% (active) | -84.6% (active) | -61.5% (active) | -51.8% (active) | – |
| O=C(CC1(O)C(=O)N(Cc2ccccc2)c2ccc(F)cc21)c1ccc(C(=O)NCC2CCC3(CC2)OOC2(CCCCC2)OO3)cc1 (centres undefined) | -94.3% (active) | -42.7% (active) | -69.2% (active) | -74% (active) | -80.4% (active) | -60.3% (active) | -14.1% (active) | -84.8% (active) | -2.89% (active) | 15.3% | -14.3% (active) | -70.2% (active) | -62.1% (active) | -80.1% (active) | -58.8% (active) | – | -12.5% (active) | -84.5% (active) | 51.5% | 16.8% |
| C/C(=C\c1ccn(-c2ccc(N)cc2C(F)(F)F)n1)[C@@H]1C[C@@H]2O[C@]2(C)CCC[C@H](C)[C@H](O)[C@@H](C)C(=O)C(C)(C)[C@@H](O)CC(=O)O1 | -14.1% (active) | 6.1% (active) | 39.9% | 16.4% | 9.23% (active) | 22.5% | 2.39% (active) | 3.05% (active) | 37.9% | -12.6% (active) | 14% | 10.5% | -7.43% (active) | 13.3% | 15.4% | – | 27.7% | 26.4% | 63.2% | 21.5% |
| COc1ccc2c(c1)c(-c1nc(-c3cn(C)c4ncccc34)cs1)cn2CCCCN1CCCCC1 | 7.63% (active) | -66.8% (active) | -73.9% (active) | -74.8% (active) | -80.1% (active) | -37.9% (active) | -50.1% (active) | -80.2% (active) | -68.3% (active) | -79.1% (active) | -80.9% (active) | -72.6% (active) | 63.9% | -85.6% (active) | -66.3% (active) | -80.4% (active) | – | -78% (active) | -69% (active) | -1.68% (active) |
| Clc1cccc(NCOOC2(OOCNc3cccc(Cl)c3)CCCCCC2)c1 | 103% | 32.6% | 97% | 103% | 114% | 94.3% | 90.4% | 86.8% | 112% | 97.3% | 93.2% | 102% | – | 101% | 91.2% | 93.7% | 102% | -85.2% (active) | 107% | 93.2% |
| COc1ccc2c(c1)c(-c1nc(-c3cn(C)c4ncccc34)cs1)cn2CCN1CCOCC1 | 36.3% | 9.83% (active) | 71.5% | 56.8% | 56.7% | 48.4% | 49.3% | 48% | 93.2% | 31.9% | 20.9% | 25.9% | 63.3% | 28.2% | 17.6% | 30.7% | – | 32.5% | 56.1% | 33.1% |
| O=C(CC1(O)C(=O)Nc2ccccc21)c1ccc(C(=O)NCC2CCC3(CC2)OOC2(CCCCC2)OO3)cc1 (centres undefined) | 76.3% | 39.6% | 56.1% | 67% | 98.1% | 82% | 76.2% | 81% | 67.1% | 85.7% | 79.9% | 82.1% | 82.1% | 63.6% | 50.8% | – | 63.4% | 57.3% | 86.4% | 86.4% |
| CC(=O)[C@H]1CC[C@H]2[C@@H]3CC[C@H]4C[C@H](N)CC[C@]4(C)[C@H]3CC[C@]12C | 92.2% | 56% | 82.9% | 72.7% | 66.8% | 92% | 99.6% | 84.6% | 55.2% | 68.3% | 64.5% | 13.7% | 49.5% | 69.2% | 62.1% | 62.8% | 80.9% | 69.4% | 86.2% | – |
| CC(=O)c1ccc(C(=O)NCC2CCC3(CC2)OOC2(CCCCC2)OO3)cc1 | 32.8% | 56.2% | 74% | 70.9% | 84.7% | 87.9% | 94.9% | 66.6% | 84.7% | 90.2% | 82.5% | 83.4% | 99.8% | 64.4% | 71% | – | 80.9% | 35.3% | 95.5% | 96.9% |
| Cc1ccc(S(=O)(=O)C(Cl)(Cl)Cl)cc1 | 109% | 93.3% | 92.5% | 95.8% | 102% | 97.5% | 91.1% | 99.9% | 86.1% | 94.6% | 100% | 89% | 81.5% | 88.7% | 67.4% | 99.9% | – | 98.3% | 107% | 102% |
| O=C(CC1(O)C(=O)N(Cc2ccccc2)c2ccc(Cl)cc21)c1ccc(C(=O)NCC2CCC3(CC2)OOC2(CCCCC2)OO3)cc1 (centres undefined) | -97.6% (active) | -49% (active) | -70.3% (active) | -74.9% (active) | -80.5% (active) | -49.6% (active) | -8.3% (active) | -81.1% (active) | 26.4% | 25.5% | -14.1% (active) | -69.7% (active) | -61.7% (active) | -81.8% (active) | -54.3% (active) | – | 53% | -78.5% (active) | 58.5% | 30.9% |
| COC(=O)[C@]12CCC(C)(C)C[C@H]1[C@H]1C(=O)C[C@@H]3[C@@]4(C)C[C@@]5(CC(C)(C)[C@@H]4CC[C@@]3(C)[C@]1(C)CC2)OO[C@@](C)(C(F)(F)F)O5 | 107% | 88.3% | 108% | 94.8% | 95.3% | 93.1% | 95.7% | 101% | 102% | 99.2% | 95.3% | 102% | 74.9% | – | 86.7% | 99.5% | 84.3% | 95.7% | 107% | 91.7% |
| CC(C)=CC1C(C(=O)OCc2cccc(Oc3ccccc3)c2)C1(C)C (centres undefined) | 109% | 92.6% | 87.8% | 90.2% | 121% | 113% | 90.3% | 110% | 104% | 95.3% | 98.9% | 86.5% | 115% | 98.6% | 92.8% | – | 78.4% | 93.4% | 119% | 98.4% |
| CNC(=O)Oc1ccc(N(C)C)cc1C(C)C | 101% | 129% | 72.1% | 103% | 73.8% | 101% | 118% | 89.7% | 105% | 97.2% | 102% | 98.2% | 66.5% | 101% | – | 99.4% | 102% | 105% | – | 101% |
| Cn1cc(-c2csc(-c3cn(CCCCN4CCCCC4)c4ccccc34)n2)c2cccnc21 | 21% | -57.8% (active) | -66.9% (active) | -63.5% (active) | -84.5% (active) | 1.24% (active) | -18% (active) | -73.2% (active) | -67.3% (active) | -80.3% (active) | -74.9% (active) | -85.6% (active) | 53.1% | -72.3% (active) | 51.3% | -92.1% (active) | – | -72.6% (active) | -79.2% (active) | -32.1% (active) |
